# Source: PubChem
# A selection: hits, their analogues and other compounds. The true share with any hit is near 1.8%.
# RAD54 inh – RAD54 (human) branch migration inhibition. Q92698. RAD54 Holliday junction branch migration, FAM/BHQ fluorescence. inhibition, % at 10.4 µM. 360,000 compounds, 0.14% hits;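 active = mean normalized replicate activity at least 40 and at least half of replicates scoring 40 or more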;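 also: 0% = median of neutral control wells and 100% = median of positive control wells; inhibitors cause a drop in the FAM fluorescence signal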
# LGR2 inh – Drosophila LGR2 receptor signaling inhibition | HEK293 LGR2, CRE-luciferase, bursicon-stimulated, 4 h | inhibition, % at 9.99 µM | 380,000 compounds, 0.35% hits;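 active = drop in luminescence signal, shown as inhibition above about 50% in the replicate tests, limit read from the data, passing the limit was not always enough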;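 also: agonist challenge used bursicon conditioned medium at about half maximal strength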
# EWS-Fli block – EWS/Fli transcriptional activity inhibition. A673 NR0B1-luciferase reporter, viability-normalised. inhibition, % at 12.6 µM. 350,000 compounds, 0.67% hits. AID 651661;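 active = mean inhibition of at least 50% after viability correction, with every replicate also passing that limit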;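 also: firefly luciferase signal divided by Alamar Blue viability fluorescence both relative to DMSO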
# F508del corr – correctors of CFTR F508del function in bronchial epithelial cells; activity (quench increase), % at 7.58 µM; AID 720511; 350,000 compounds, 0.36% hits; CFBE cells, YFP halide quenching; stimulated with forskolin plus potentiator P3; % fluorescence drop versus neutral controls;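 active = mean added fluorescence quench of at least 8% versus neutral control, with both replicates also reaching 8%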;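 also: cells transiently co-express mutant CFTR-F508del with the halide-sensitive YFP; corrector assay measuring rescue of mutant channel to the surface after 24 h compound exposure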
# INS-1E GSIS act – primary screen for activators of insulin secretion dependent on glucose, INS-1E cells, GLuc reporter luminescence; INS-1E GLuc reporter insulin secretion, 2-3 h; activation, % at 16.6 µM; 370,000 compounds, 0.61% hits;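 active = lowest replicate activation of at least 40%, so every replicate reaches that level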;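 also: 0% = median of neutral control wells and 100% = median of IBMX positive control wells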
# RAD52 anneal inh – inhibitors of human RAD52 DNA annealing | recombinant RAD52 DNA annealing, FRET fluorescence | inhibition, % at 18.7 µM | P43351 | 360,000 compounds, 0.46% hits;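 active = every replicate showing at least 50% inhibition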
# Target sequence (P43351 whole entry, looked up): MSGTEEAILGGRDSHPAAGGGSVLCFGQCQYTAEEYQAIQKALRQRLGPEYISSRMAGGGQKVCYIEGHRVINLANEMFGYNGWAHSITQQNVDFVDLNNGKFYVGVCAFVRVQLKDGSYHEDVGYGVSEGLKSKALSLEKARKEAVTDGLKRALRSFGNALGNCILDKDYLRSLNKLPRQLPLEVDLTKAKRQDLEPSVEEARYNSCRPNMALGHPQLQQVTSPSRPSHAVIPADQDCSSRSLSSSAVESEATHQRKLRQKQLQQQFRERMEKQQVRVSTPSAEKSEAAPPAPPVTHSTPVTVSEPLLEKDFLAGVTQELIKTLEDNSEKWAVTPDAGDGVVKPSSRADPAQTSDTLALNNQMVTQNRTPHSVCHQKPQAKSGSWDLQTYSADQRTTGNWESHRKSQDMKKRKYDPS
# * = called active by the depositor; nt = no result shown.
SMILES,RAD54 inh,LGR2 inh,EWS-Fli block,F508del corr,INS-1E GSIS act,RAD52 anneal inh
COc1cc(/C=N\NS(=O)(=O)c2ccccc2)cc(OC)c1OC,-4.3,6.0,11.5,-2.9,3.0,-3.1
C[C@H]1CN([C@@H](C)CO)C(=O)c2ccccc2-c2ccccc2CO[C@H]1CN(C)C(=O)C1CC1,6.0,-3.6,-5.4,1.0,18.1,6.4
CC(=O)NC(Cc1cccc(F)c1)C(=O)NC1CCN(C(=O)Nc2ccccc2)CC1 (centres undefined),-2.5,2.5,-9.2,1.5,4.3,-10.4
Cc1noc(C)c1NC(=O)NCC[C@@H]1CC[C@@H](NC(=O)Nc2cccc(Cl)c2)[C@H](CO)O1,3.8,-1.9,-3.6,0.9,0.5,-20.0
CCc1ccn2cc(-c3ccc4c(c3)OCO4)nc2c1,9.3,97.3*,83.1*,2.3,3.2,-14.9
COC(=O)c1[nH]c2c(c1C)C(=O)CC(c1cc(OC)ccc1OC)C2 (centres undefined),-1.1,12.1,54.2*,3.6,0.3,-0.3
O=C(N/N=C/c1cccs1)c1cc(C2CC2)nc2ccccc12,nt,26.0,46.5,12.3*,nt,-10.8
C/C=C/c1ccc([C@H]2[C@@H](CO)N(C(C)=O)[C@@H]2CN(CC)C(=O)CC2CC2)cc1,nt,-1.8,10.5,1.0,0.0,-15.2
CC(C)(C)OC(=O)CNC(=O)c1[nH]cnc1C(=O)NCC(=O)OCc1ccccc1,-6.8,3.4,-9.3,-0.1,-4.2,-2.6
Cc1noc(C)c1COc1ccc(C(=O)N2CCN(S(=O)(=O)c3ccc(F)cc3)CC2)cc1,-3.3,-36.7,-1.3,25.6*,-34.3,-10.2
CC(=O)Nc1cccc(NC(=O)C(=O)c2cn(CC(=O)N3CCCCC3)c3ccccc23)c1,nt,7.0,-21.1,-0.1,4.1,-237.7
N#C/C(=C\Nc1ccc(F)c(Cl)c1)C(=O)C1CC1,-4.7,-8.1,5.2,-0.7,15.0,-22.3
COc1ccccc1C#Cc1ccc2c(c1)[C@H]1[C@H](CCN1C(=O)c1ccncc1)[C@@H](CO)N2,nt,2.0,nt,1.3,-15.4,87.2*
COc1ccccc1-c1ccc(C2[C@@H]3CN(Cc4cccc(F)c4)C[C@H]2N3)cc1 (some centres undefined),nt,-6.3,-3.5,-1.1,-11.4,nt
O=C(NC1CCCCC1)N1CC(=O)N2[C@@H](CO)[C@@H](c3ccc(-c4cccnc4)cc3)[C@@H]2C1,nt,14.4,6.7,-3.8,-2.6,60.9*
Cc1ccc(C)c(CSc2nc3[nH]ncc3c(=O)[nH]2)c1,nt,6.1,57.5*,16.5*,-12.7,-3.8
NS(=O)(=O)c1ccc(Nc2nc(-c3cccc([N+](=O)[O-])c3)cs2)cc1,5.9,73.1*,-2.4,0.3,49.5,-9.8
CC(C)NC(=O)Nc1ccc2c(c1)C(=O)N([C@H](C)CO)C[C@@H](C)[C@H](CN(C)S(=O)(=O)c1ccc(Cl)cc1)O2,56.2*,10.1,1.2,1.5,12.7,5.1
Cc1ccc(/C=C/C(=O)c2c(C)cc(C)[nH]c2=O)cc1,-1.2,69.6*,-9.4,-1.4,-3.6,-14.5
CCCC(=O)NC(c1ccccc1Cl)c1ccc2cccnc2c1O (centres undefined),-8.4,24.4,23.4,5.8,-31.2,-6.7
CC(NC(=O)COC(=O)c1ccccc1Nc1ccccc1)c1ccccc1 (centres undefined),-3.9,19.9,nt,nt,84.7*,nt
Cc1ccc(S(=O)(=O)N2C[C@H](O)COC[C@H]3O[C@H](CC(=O)NCC4CCCCC4)CC[C@@H]32)cc1,2.2,9.6,7.1,-1.5,9.1,64.7*
Cc1ccc(N2C(=O)c3cccc4c([N+](=O)[O-])ccc(c34)C2=O)c2cccnc12,-0.1,24.2,16.6,24.6*,12.4,0.4
CCn1c(=O)c2c(nc3n2CCCN3CCc2ccccc2)n(C)c1=O,-1.0,nt,nt,nt,nt,nt
